The panel holds about 83,000 compounds, 20% with a hit somewhere; the sample as a whole holds those more often.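 Compound tested at a single concentration for 48 hours in 96-well plates; a percent growth value below 10 was scored as active.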 A number with no mark means an inactive call. Active and inactive are the calls of the source.
Columns and labels:
Assay in all cases: NCI-60 one-dose screen, 48 h (100 = growth as untreated, 0 = no growth, -100 = all killed)
Conditions in all cases: 10 µM unless noted
[1] = system: DU-145 prostate
[2] = system: K-562 leukemia
[3] = system: MALME-3M melanoma
[4] = system: MDA-MB-231 breast
[5] = system: RXF 393 renal
[6] = system: SF-268 CNS
[7] = system: SF-295 CNS
[8] = system: SF-539 CNS
[9] = system: UACC-257 melanoma
[10] = system: M14 melanoma
[11] = system: HCT-15 colon
[12] = system: HT29 colon
[13] = system: SNB-75 CNS
[14] = system: SNB-19 CNS
[15] = system: U251 CNS
[16] = system: PC-3 prostate
[17] = system: SK-MEL-5 melanoma
[18] = system: UACC-62 melanoma
[19] = system: LOX IMVI melanoma
[20] = system: SK-MEL-28 melanoma

## Cc1cccc2c3c(sc12)C(c1ccc(Cl)cc1)c1c(nc(CC(=O)Nc2ccccc2)[nH]c1=O)O3 (stereo not given)
[1]
  growth: 93%
[2]
  growth: 20.9%
[3]
  growth: 51.3%
[4]
  growth: 77%
[5]
  growth: 39.9%
[6]
  growth: 66.7%
[7]
  growth: 29.1%
[8]
  growth: 40%
[9]
  growth: 79.8%
[10]
  growth: 61.7%
[11]
  growth: 47.5%
[12]
  growth: 73.6%
[13]
  growth: 30.8%
[14]
  growth: 64.5%
[15]
  growth: 54.2%
[16]
  growth: 43.3%
[17]
  growth: 91.7%
[18]
  growth: 27%
[19]
  growth: 56.1%
[20]
  growth: 56.5%

## Cc1ccc(CSc2nc(-c3ccc(Cl)cc3)c(C#N)c(N3CCNCC3)n2)cc1
[1]
  growth: 82.6%
[2]
  growth: 3.43% (active)
[3]
  growth: 96.3%
[4]
  growth: 77.2%
[5]
  growth: 67.8%
[6]
  growth: 79.6%
[7]
  growth: 95.4%
[8]
  growth: 80.9%
[9]
  growth: 99.4%
[10]
  growth: 98.1%
[11]
  growth: 76.2%
[12]
  growth: 58.4%
[13]
  growth: 68.5%
[14]
  growth: 84.7%
[15]
  growth: 65.4%
[16]
  growth: 63.5%
[17]
  growth: 74.2%
[18]
  growth: 105%
[19]
  growth: 52.1%
[20]
  growth: 102%

## Cn1cc(-c2nnc(N)nc2-c2c[nH]c3ccc(F)cc23)c2cc(F)ccc21
[1]
  growth: 88.2%
[2]
  growth: 48.6%
[3]
  growth: 77.7%
[4]
  growth: 78.3%
[5]
  growth: 98.7%
[6]
  growth: 74.4%
[7]
  growth: 59.4%
[8]
  growth: 95.4%
[9]
  growth: 121%
[10]
  growth: 73.3%
[11]
  growth: 62%
[12]
  growth: 73.8%
[13]
  growth: 100%
[14]
  growth: 75.8%
[15]
  growth: 70.6%
[16]
  growth: 72.2%
[17]
  growth: 96.8%
[18]
  growth: 73.8%
[19]
  growth: 65.4%
[20]
  growth: 94.4%

## Cc1c(F)cc(C(N)=O)cc1NCC(=O)Nc1ccc([N+](=O)[O-])cc1
[1]
  growth: 86.7%
[2]
  growth: 101%
[3]
  growth: 109%
[4]
  growth: 89.8%
[5]
  growth: 45.5%
[6]
  growth: 81.2%
[7]
  growth: 93.6%
[8]
  growth: 95.1%
[9]
  growth: 102%
[10]
  growth: 99.1%
[11]
  growth: 94%
[12]
  growth: 105%
[13]
  growth: 47.2%
[14]
  growth: 98.5%
[15]
  growth: 109%
[16]
  growth: 89.5%
[17]
  growth: 95.7%
[18]
  growth: 84.2%
[19]
  growth: 84.1%
[20]
  growth: 103%

## CCN(CC)CCn1c2ccc(O)cc2c2sc3cc(OC)ccc3c(=O)c21
[1]
  growth: 17.2%
[2]
  growth: -34.8% (active)
[3]
  growth: 28.2%
[4]
  growth: 31.6%
[5]
  growth: 35%
[6]
  growth: 48.1%
[7]
  growth: 13.9%
[8]
  growth: -74.4% (active)
[9]
  growth: 80%
[10]
  growth: 0.234% (active)
[11]
  growth: 4.47% (active)
[12]
  growth: -13.8% (active)
[13]
  growth: 40.7%
[14]
  growth: 25.7%
[15]
  growth: 16.1%
[16]
  growth: 30.5%
[17]
  growth: 76.7%
[18]
  growth: 28.5%
[19]
  growth: -86% (active)
[20]
  growth: 2.25% (active)

## O=C1[C@H]2Cc3c([nH]c4ccccc34)[C@@H](c3ccc(Br)cc3)N2C(=O)CN1C1CCN(CC2CCCCC2)CC1
[1]
  growth: -49.7% (active)
[2]
  growth: -63.7% (active)
[3]
  growth: -82.3% (active)
[4]
  growth: -94.8% (active)
[5]
  growth: -96% (active)
[6]
  growth: 22.2%
[7]
  growth: -61.5% (active)
[8]
  growth: -89.3% (active)
[9]
  growth: -60.2% (active)
[10]
  growth: -77.2% (active)
[11]
  growth: -91.2% (active)
[12]
  growth: -71.1% (active)
[13]
  growth: -1.64% (active)
[14]
  growth: 4.34% (active)
[15]
  growth: -90.8% (active)
[16]
  growth: -52.3% (active)
[17]
  growth: -99.8% (active)
[18]
  growth: 42.3%
[19]
  growth: -87.1% (active)
[20]
  growth: -95.5% (active)

## CCCn1cnc2c(c1=N)C(c1ccc(Cl)cc1)c1sc3c(CC)cccc3c1O2 (stereo not given)
[1]
  growth: 13.7%
[2]
  growth: 11.3%
[3]
  growth: 55.6%
[4]
  growth: 30.8%
[5]
  growth: -22.5% (active)
[6]
  growth: 45.4%
[7]
  growth: -12.8% (active)
[8]
  growth: -19.7% (active)
[9]
  growth: 83.9%
[10]
  growth: 2.63% (active)
[11]
  growth: 17.6%
[12]
  growth: -5.38% (active)
[13]
  growth: -1.58% (active)
[14]
  growth: 23.1%
[15]
  growth: 14.3%
[16]
  growth: 3.88% (active)
[17]
  growth: 31%
[18]
  growth: 12.8%
[19]
  growth: 29.3%
[20]
  growth: 57.8%

## C=CCOc1cccc(/C=C2\SC(=S)N(C3CC(=O)N(c4ccc(Br)cc4)C3=O)C2=O)c1 (stereo not given)
[1]
  growth: 109%
[2]
  growth: 88.1%
[3]
  growth: 100%
[4]
  growth: 96.3%
[5]
  growth: 132%
[6]
  growth: 103%
[7]
  growth: 97.8%
[8]
  growth: 101%
[9]
  growth: 108%
[10]
  growth: 106%
[11]
  growth: 97.5%
[12]
  growth: 115%
[13]
  growth: 120%
[14]
  growth: 96.5%
[15]
  growth: 96.6%
[16]
  growth: 93.1%
[17]
  growth: 101%
[18]
  growth: 86.8%
[19]
  growth: 93.1%
[20]
  growth: 96.6%

## CCC(NC(c1cc2cccc3ccc4cccc1c4c32)c1nnnn1C(C)(C)C)C1CCCCC1 (stereo not given)
[1]
  growth: 69.7%
[2]
  growth: 35.2%
[3]
  growth: 83.5%
[4]
  growth: 55.9%
[5]
  growth: 69.8%
[6]
  growth: 74.6%
[7]
  growth: 63.5%
[8]
  growth: 63.2%
[9]
  growth: 38.6%
[10]
  growth: 80.5%
[11]
  growth: 38.4%
[12]
  growth: 69.4%
[13]
  growth: 75.6%
[14]
  growth: 68.9%
[15]
  growth: 53.8%
[16]
  growth: 45.8%
[17]
  growth: 6.39% (active)
[18]
  growth: 49.6%
[19]
  growth: 47.6%
[20]
  growth: 80.3%

## COC(=O)c1[nH]nc2c1C1(C(=O)c3cccc4cccc1c34)C(C#N)=C(N)O2 (stereo not given)
[1]
  growth: 104%
[2]
  growth: 91.2%
[3]
  growth: 103%
[4]
  growth: 91.4%
[5]
  growth: 93.5%
[6]
  growth: 84.1%
[7]
  growth: 104%
[8]
  growth: 101%
[9]
  growth: 103%
[10]
  growth: 108%
[11]
  growth: 99.4%
[12]
  growth: 105%
[13]
  growth: 80.4%
[14]
  growth: 97.2%
[15]
  growth: 105%
[16]
  growth: 83.9%
[17]
  growth: 98.6%
[18]
  growth: 91.8%
[19]
  growth: 97.7%
[20]
  growth: 112%

## COc1cc(-c2nn(C(C)(C)C)cc2-c2ccnc(NCCCNS(=O)(=O)c3ccc(Cl)cc3)n2)ccc1Cl
[1]
  growth: 60.5%
[2]
  growth: 33.5%
[3]
  growth: 87.9%
[4]
  growth: 55.5%
[5]
  growth: 4.9% (active)
[6]
  growth: 44.1%
[7]
  growth: 59.6%
[8]
  growth: 84.4%
[9]
  growth: 82.1%
[10]
  growth: 76.8%
[11]
  growth: 51.5%
[12]
  growth: 49.4%
[13]
  growth: 41.7%
[14]
  growth: 87.1%
[15]
  growth: 77.3%
[16]
  growth: 30.5%
[17]
  growth: 77%
[18]
  growth: 61.7%
[19]
  growth: 65.4%
[20]
  growth: 84.2%

## COC[C@]12CCC(C)(C)C[C@H]1C1=CC[C@@H]3[C@@]4(C)CCCNC(C)(C)[C@@H]4CC[C@@]3(C)[C@]1(C)CC2
[1]
  growth: -39.8% (active)
[2]
  growth: -43.7% (active)
[3]
  growth: -68.5% (active)
[4]
  growth: -53.3% (active)
[5]
  growth: -93% (active)
[6]
  growth: 33.7%
[7]
  growth: -89% (active)
[8]
  growth: -63.7% (active)
[9]
  growth: -18.5% (active)
[10]
  growth: -67.3% (active)
[11]
  growth: -86.5% (active)
[12]
  growth: -28% (active)
[13]
  growth: 12%
[14]
  growth: -2.59% (active)
[15]
  growth: -58.1% (active)
[16]
  growth: 0.7% (active)
[17]
  growth: -98.1% (active)
[18]
  growth: -74% (active)
[19]
  growth: -94.6% (active)
[20]
  growth: -79.4% (active)

## COc1cc(-c2nc3sccn3c2-c2ccnc(S(C)(=O)=O)n2)ccc1F
[1]
  growth: 102%
[2]
  growth: 89.6%
[3]
  growth: 4.8% (active)
[4]
  growth: 87%
[5]
  growth: 84.5%
[6]
  growth: 100%
[7]
  growth: 98.6%
[8]
  growth: 91.5%
[9]
  growth: 96.1%
[10]
  growth: 97.9%
[11]
  growth: 77.9%
[12]
  growth: 116%
[13]
  growth: 76.1%
[14]
  growth: 92%
[15]
  growth: 99.1%
[16]
  growth: 105%
[17]
  growth: 96.5%
[18]
  growth: 81.3%
[19]
  growth: 102%
[20]
  growth: 97.7%

## CC(=O)C1=C(C)NC(NNC(N)=S)=NC1c1ccccc1 (stereo not given)
[1]
  growth: 90.9%
[2]
  growth: 113%
[3]
  growth: 110%
[4]
  growth: 77%
[5]
  growth: 45.5%
[6]
  growth: 84.8%
[7]
  growth: 102%
[8]
  growth: 96.7%
[9]
  growth: 104%
[10]
  growth: 92.9%
[11]
  growth: 105%
[12]
  growth: 109%
[13]
  growth: 41.1%
[14]
  growth: 98.8%
[15]
  growth: 106%
[16]
  growth: 99.9%
[17]
  growth: 96.7%
[18]
  growth: 93.3%
[19]
  growth: 88.2%
[20]
  growth: 98.1%

## Cc1ccc(C2=Nn3c(nnc3-c3ccccc3)SC2)cc1
[1]
  growth: 22.2%
[2]
  growth: 15.7%
[3]
  growth: 59.5%
[4]
  growth: 51.4%
[5]
  growth: -6.84% (active)
[6]
  growth: 49.5%
[7]
  growth: 10.4%
[8]
  growth: 11.2%
[9]
  growth: 55.5%
[10]
  growth: 12.2%
[11]
  growth: 23%
[12]
  growth: 4.8% (active)
[13]
  growth: -4.24% (active)
[14]
  growth: 31.4%
[15]
  growth: 25.5%
[16]
  growth: 35.2%
[17]
  growth: 21.5%
[18]
  growth: 41.4%
[19]
  growth: 49%
[20]
  growth: 76.2%

## NC/C(=C/F)COc1ccc2nc(NCc3cccnc3)oc2c1
[1]
  growth: 95%
[2]
  growth: 109%
[3]
  growth: 108%
[4]
  growth: 96%
[5]
  growth: 66.9%
[6]
  growth: 93.2%
[7]
  growth: 99.9%
[8]
  growth: 91.9%
[9]
  growth: 95.9%
[10]
  growth: 103%
[11]
  growth: 109%
[12]
  growth: 112%
[13]
  growth: 63.1%
[14]
  growth: 105%
[15]
  growth: 105%
[16]
  growth: 104%
[17]
  growth: 99.5%
[18]
  growth: 101%
[19]
  growth: 98%
[20]
  growth: 110%

— PubChem BioAssay (NCI)
